Calls of active or inactive are those of the source. How the source made its calls: active means hit-call score of the fitted dose curve at least 0.9, where 1 is the maximum; inactive means score below 0.9.

By AC50 is commonly meant the concentration at which the activity in the assay is half-maximal.

The nature of this assay: IUF_NPC2c_oligodendrocyte_migration_120hr: Leibniz Research Institute for Environmental Medicine (IUF) 120-hour Neural Progenitor Cell Migration Assay for Oligodendrocyte Migration (NPC2c) (AID 2284297). As for the experimental part: IUF_NPC2-5 is a cell-based, multiplexed assay that uses hNPC, a human primary neural progenitor cells, with measurements taken at 72 or 120 hours after chemical dosing in a 96-well plate. Human neural progenitor cells (hNPC) are generated from human fetal brain cortex at gestational week (GW) 16-19. In the neural progenitor cell migration and differentiation assay (NPC2-5), hNPCs grown as spheres are plated on an extracellular matrix and migrate and differentiate out of the sphere core. The processes radial glia migration, neuronal and oligodendrocyte migration as well as neuronal differentiation, neuronal morphology and oligodendrocyte differentiation are studied using automated phase contrast imaging and automated fluorescence imaging in combination with high content image analysis. In parallel, the cell viability is assessed using an alamar blue viability assay and the cytotoxicity using a lactate dehydrogenase dependent membrane integrity assay.IUF_NPC2b_oligodendrocyte_migration_120hr is one of 12 assay components measured from the IUF_NPC2-5 assay. Oligodendrocyte migration distance at 120 hr is the mean distance of all oligodendrocytes from the edge of the sphere core to each individual oligodendrocyte (see IUF_NPC5_oligodendrocyte_differentiation_120hr). Oligodendrocyte migration is normalized to radial glia migration distance at 120 hr.Data from the IUF_NPC2c_oligodendrocyte_migration_120hr component was analyzed at the endpoint IUF_NPC2c_oligodendrocyte_migration_120hr in the positive analysis fitting direction relative to DMSO as the negative control and baseline of activity. Using a type of migration reporter, gain or loss-of-signal activity can be used to understand developmental effects.
Culture protocol: After the cell expansion period the cells are cultured for up to four weeks in which they are passaged every week as described in 3.6. Between one to three days after passaging spheres at a size of 0.3 mm are picked for the test method. For the assessment of neural progenitor cell migration and differentiation, the spheres are plated on poly-D-lysine/laminin coated 96-well flat bottom plates in differentiation medium (N2) to initiate migration and differentiation. Thereby one 0.3 mm big sphere is plated in the middle of a well. The differentiation medium consists of DMEM and Ham's F12 at a ratio of 3 to 1 supplemented with 1% N2 and 1% penicillin and streptomycin. Within 5 days NPCs radially migrate out of the sphere core and differentiate into radial glia cells (nestin positive), neurons (TUBB3 positive), oligodendrocytes (O4 positive) and astrocytes (GFAP positive). Cultivation during the test method is performed at 37C and 5% CO2 at a ph of 7.2-7.6.Exposure: 0.3 mm big hNPC are plated in the already prepared test conditions. Exposure starts at day 0 of differentiation and is continued over five days of differentiation until the experiment is terminated. Cells are fed with fresh medium at day 3 of differentiation. Therefore, half of the test condition solution (e.g. solvent control or compound dilution) is replaced by freshly prepared test condition solution.Test Method: Migration distance and cytotoxicity is determined after 72 hours based on brightfield images of each well. The assay is terminated by the assessment of cell viability and cytotoxicity as well as cell fixation after 120 h. Immunocytochemistry is performed for Hoechst positive nuclei, TUBB3 positive neurons and O4 positive oligodendrocytes. On the ICC images, migration after 120 hours, neuronal and oligodendrocyte number, neuronal morphology and neuron/oligodendrocyte specific migration is assessed. immunocytochemical staining (ICC) generates an image for each sphere. The plates are scanned using an automated high content imaging device and all nuclei and their positions are determined automatically based on their intensity and size. Images are imported to the Omnisphero software to run the image analysis that measures the following endpoints. […]
With `Cc1[nH]n(C)c(=O)c1C(=O)c1ccc(C(F)(F)F)cc1S(C)(=O)=O`, the outcome was inactive.
`C[C@@H]1CCO[C@H]2Cn3cc(C(=O)NCc4ccc(F)cc4F)c(=O)c(O)c3C(=O)N12`: the outcome was inactive.
As for `CCCCCC(C)(CC)C(=O)NC` (stereo unspecified), the compound was called inactive.
As for `CN(C)CCCn1cc(C2=C(c3c[nH]c4ccccc34)C(=O)NC2=O)c2ccccc21`, the AC50 is 18.6 µM (active).
Turning to `CCc1ccccc1`, the compound was classed as inactive.
Still for that read-out and setting: the result for `CCCCCC=C(C)C(CC)CCO` (stereo unspecified) reads “inactive”.
Same read-out and setting: the result for `CC(CNC(=S)[S-])NC(=S)[S-].[Zn+2]` (stereo unspecified) reads “inactive”; that for `CC(=O)N[C@@H](CC(=O)O)C(=O)O`, “inactive”; that for `CC(C)c1nn(C(=O)NC(C)(C)C)c(=O)n1N`, “inactive”.
Take `BrC1CC(Br)CC(Br)CC(Br)CC(Br)CC(Br)C1` (stereo unspecified): the AC50 was 1.24 µM (active).
Turning to `C[C@@H]1CC[C@@H](C(C)(C)O)[C@H](O)C1`, the call was inactive.
As to `CC(C)O`, the call was inactive.
`CCCCOCCOP(=O)(O)OCCOCCCC`: the outcome was inactive.
Consider `F`, for which the compound was classed as inactive.
The same measure, in the same setting: the same measure for `CC(=O)OC/N=[N+](\C)[O-]`: “inactive”.
As for `O=C1CC2(CCCC2)CC(=O)N1CCCCN1CCN(c2ncccn2)CC1`, the compound was classed as inactive.
